In PMC11006913 one finds binding signal data, which are given here for 17 sequences.

What all share (assay): PBM; 200 nM protein, PBS
Conditions in all cases: dsDNA, one strand shown

Assay [1] addresses T1, SIX6 (Homo sapiens, UniProt O95475 114-200, L167I).
T1 sequence: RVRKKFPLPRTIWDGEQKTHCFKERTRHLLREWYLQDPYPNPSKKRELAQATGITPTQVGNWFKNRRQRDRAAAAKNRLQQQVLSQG

Assay [2] addresses T2, SIX6 (Homo sapiens, UniProt O95475 114-200, L143V).
T2 sequence: T1 sequence with L30V, I54L

Assay [3] has as its target T3, SIX6 (Homo sapiens, UniProt O95475 114-200, H141N).
T3 sequence: T1 sequence with H28N, I54L

In assay [4] the target is T4, SIX6 (Homo sapiens, UniProt O95475 114-200, L167M).
T4 sequence: T1 sequence with I54M

In assay [5] the target is T5, SIX6 (Homo sapiens, UniProt O95475 114-200, L143M).
T5 sequence: T1 sequence with L30M, I54L

The target in assay [6] is T6, SIX6 (Homo sapiens, UniProt O95475 114-200, L143I).
T6 sequence: T1 sequence with L30I, I54L

In assay [7] the target is T7, SIX6 (Homo sapiens, UniProt O95475 114-200, T165G).
T7 sequence: T1 sequence with T52G, I54L

Assay [8] has as its target T8, SIX6 (Homo sapiens, UniProt O95475 114-200, T139Q).
T8 sequence: T1 sequence with T26Q, I54L

Assay [9] deals with HOXD13 (Homo sapiens, UniProt P35453 263-343, T313R).
HOXD13 (Homo sapiens, UniProt P35453 263-343, T313R), sequence (P35453 263-343 T313R): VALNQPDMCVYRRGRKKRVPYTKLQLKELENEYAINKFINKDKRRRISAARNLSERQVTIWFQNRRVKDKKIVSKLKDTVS
For assay [10], the target named is T9, SIX6 (Homo sapiens, UniProt O95475 114-200, T165A).
T9 sequence: T1 sequence with T52A, I54L

Assay [11] concerns the target HOXD13 (Homo sapiens, UniProt P35453 263-343).
For assay [12], the target named is T10, SIX6 (Homo sapiens, UniProt O95475 114-200, L167V).
T10 sequence: T1 sequence with I54V

Assay [13] addresses T11, SIX6 (Homo sapiens, UniProt O95475 114-200).
T11 sequence: T1 sequence with I54L

In assay [14] the target is HOXD13 (Homo sapiens, UniProt P35453 263-343, T313A).
HOXD13 (Homo sapiens, UniProt P35453 263-343, T313A), sequence (P35453 263-343 T313A): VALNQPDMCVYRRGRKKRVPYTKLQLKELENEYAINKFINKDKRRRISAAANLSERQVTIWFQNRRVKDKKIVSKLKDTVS
Assay [15] has as its target NKX3-2 (Homo sapiens, UniProt P78367 192-278, P234S).
Assay [16] concerns the target NKX3-2 (Homo sapiens, UniProt P78367 192-278).
The target in a further assay is T12, NKX2-6 (Homo sapiens, UniProt A6NCS4 118-204, R150C).
T12 sequence: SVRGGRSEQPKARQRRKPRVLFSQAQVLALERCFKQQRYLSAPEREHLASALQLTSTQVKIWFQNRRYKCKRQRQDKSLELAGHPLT

Another assay deals with CRX (Homo sapiens, UniProt O43186 26-111, R41L).
CRX, sequence (O43186 26-111 R41L): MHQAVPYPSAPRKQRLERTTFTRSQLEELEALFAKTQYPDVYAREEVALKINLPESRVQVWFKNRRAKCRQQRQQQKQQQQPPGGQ

Numbering of substitutions follows the chain as printed.

NKX3-2 (Homo sapiens, UniProt P78367 192-278, P234S), sequence (P78367 192-278 P234S): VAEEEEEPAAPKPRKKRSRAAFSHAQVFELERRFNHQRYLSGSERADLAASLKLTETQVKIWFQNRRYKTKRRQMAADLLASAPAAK
HOXD13 (Homo sapiens, UniProt P35453 263-343), sequence (P35453 263-343): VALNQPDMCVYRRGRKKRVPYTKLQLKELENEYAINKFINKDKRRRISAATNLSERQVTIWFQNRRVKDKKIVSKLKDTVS
NKX3-2 (Homo sapiens, UniProt P78367 192-278), sequence (P78367 192-278): as the sequence (P78367 192-278 P234S) above, with S43P counted along it

With CCAGGTCC, the binding signal in the assay with SIX6 [1] was 9.09 upbm affinity estimate (log intensity, higher = more binding, comparable within an allelic series); with SIX6 [2], 8.75 upbm affinity estimate (log intensity, higher = more binding, comparable within an allelic series); in the assay with SIX6 [3] it was 8.99 upbm affinity estimate (log intensity, higher = more binding, comparable within an allelic series); with SIX6 [4], 8.79 upbm affinity estimate (log intensity, higher = more binding, comparable within an allelic series); in the assay with SIX6 [5], 9.02 upbm affinity estimate (log intensity, higher = more binding, comparable within an allelic series); in the assay with SIX6 [6], 8.99 upbm affinity estimate (log intensity, higher = more binding, comparable within an allelic series). The binding signal in the assay with SIX6 [7] is 9.06 upbm affinity estimate (log intensity, higher = more binding, comparable within an allelic series); with SIX6 [8] it was 9.28 upbm affinity estimate (log intensity, higher = more binding, comparable within an allelic series); with HOXD13 [9] it was 9.45 upbm affinity estimate (log intensity, higher = more binding, comparable within an allelic series); with SIX6 [10] it was 9.07 upbm affinity estimate (log intensity, higher = more binding, comparable within an allelic series); with HOXD13 [11], 9.43 upbm affinity estimate (log intensity, higher = more binding, comparable within an allelic series); in the assay with SIX6 [12] it was 9 upbm affinity estimate (log intensity, higher = more binding, comparable within an allelic series). For the same sequence, the binding signal is 9.04 upbm affinity estimate (log intensity, higher = more binding, comparable within an allelic series) in the assay with SIX6 [13] and 9.65 upbm affinity estimate (log intensity, higher = more binding, comparable within an allelic series) in the assay with HOXD13 [14].

For the sequence CTAATTAC, the binding signal with NKX3-2 [15] was 11.6 upbm affinity estimate (log intensity, higher = more binding, comparable within an allelic series); in the assay with NKX3-2 [16], 11.7 upbm affinity estimate (log intensity, higher = more binding, comparable within an allelic series).

As for CAATTAAC, the binding signal in the assay with HOXD13 [14] is 11.6 upbm affinity estimate (log intensity, higher = more binding, comparable within an allelic series).

As to GGCAATTA, the binding signal with NKX3-2 [15] is 11.8 upbm affinity estimate (log intensity, higher = more binding, comparable within an allelic series); with NKX3-2 [16] it was 11.9 upbm affinity estimate (log intensity, higher = more binding, comparable within an allelic series).

In the case of CTAATTGA, the binding signal in the assay with NKX3-2 [15] is 11.5 upbm affinity estimate (log intensity, higher = more binding, comparable within an allelic series); with NKX3-2 [16] it was 11.6 upbm affinity estimate (log intensity, higher = more binding, comparable within an allelic series).

In the case of CCAATTAA, the binding signal with HOXD13 [9] is 10.8 upbm affinity estimate (log intensity, higher = more binding, comparable within an allelic series); with HOXD13 [11] it was 11.9 upbm affinity estimate (log intensity, higher = more binding, comparable within an allelic series); in the assay with HOXD13 [14], 11.8 upbm affinity estimate (log intensity, higher = more binding, comparable within an allelic series); with NKX3-2 [15], 11.7 upbm affinity estimate (log intensity, higher = more binding, comparable within an allelic series); with NKX3-2 [16] it was 11.8 upbm affinity estimate (log intensity, higher = more binding, comparable within an allelic series).

With ACTAATTG, the binding signal in the assay with NKX3-2 [15] is 11.8 upbm affinity estimate (log intensity, higher = more binding, comparable within an allelic series); with NKX3-2 [16] it was 11.8 upbm affinity estimate (log intensity, higher = more binding, comparable within an allelic series).

CAATTAAA: the binding signal is 10.7 upbm affinity estimate (log intensity, higher = more binding, comparable within an allelic series) in the assay with HOXD13 [9]; 11.7 upbm affinity estimate (log intensity, higher = more binding, comparable within an allelic series) with HOXD13 [11]; 11.7 upbm affinity estimate (log intensity, higher = more binding, comparable within an allelic series) with HOXD13 [14].

For ATTAATAG, the binding signal was 10.9 upbm affinity estimate (log intensity, higher = more binding, comparable within an allelic series) in the assay with HOXD13 [9]; 11.8 upbm affinity estimate (log intensity, higher = more binding, comparable within an allelic series) with HOXD13 [11]; 11.8 upbm affinity estimate (log intensity, higher = more binding, comparable within an allelic series) with HOXD13 [14].

Consider GACAATTA, for which the binding signal with NKX2-6 was 11 upbm affinity estimate (log intensity, higher = more binding, comparable within an allelic series).

With CTTGCGGC, the binding signal is 10.7 upbm affinity estimate (log intensity, higher = more binding, comparable within an allelic series) with NKX3-2 [15] and 10.6 upbm affinity estimate (log intensity, higher = more binding, comparable within an allelic series) with NKX3-2 [16].

In the case of GAGGGGGC, the binding signal with CRX was 8.14 upbm affinity estimate (log intensity, higher = more binding, comparable within an allelic series).

In the case of GGAGCGCA, the binding signal is 8.88 upbm affinity estimate (log intensity, higher = more binding, comparable within an allelic series) with SIX6 [1]; 8.9 upbm affinity estimate (log intensity, higher = more binding, comparable within an allelic series) in the assay with SIX6 [2]; 8.88 upbm affinity estimate (log intensity, higher = more binding, comparable within an allelic series) with SIX6 [3]; 8.87 upbm affinity estimate (log intensity, higher = more binding, comparable within an allelic series) with SIX6 [4]; 8.97 upbm affinity estimate (log intensity, higher = more binding, comparable within an allelic series) with SIX6 [5]; 8.85 upbm affinity estimate (log intensity, higher = more binding, comparable within an allelic series) in the assay with SIX6 [6]. The binding signal with SIX6 [7] is 8.87 upbm affinity estimate (log intensity, higher = more binding, comparable within an allelic series); with SIX6 [8] it was 8.78 upbm affinity estimate (log intensity, higher = more binding, comparable within an allelic series); with SIX6 [10], 8.96 upbm affinity estimate (log intensity, higher = more binding, comparable within an allelic series); with SIX6 [12] it was 8.93 upbm affinity estimate (log intensity, higher = more binding, comparable within an allelic series); with SIX6 [13], 8.87 upbm affinity estimate (log intensity, higher = more binding, comparable within an allelic series).

For ATTAATGC, in the assay with CRX, the binding signal was 11 upbm affinity estimate (log intensity, higher = more binding, comparable within an allelic series).

Consider CCGAGCGG, for which the binding signal with NKX2-6 is 9.43 upbm affinity estimate (log intensity, higher = more binding, comparable within an allelic series).

As to CCCAGGCG, the binding signal with NKX3-2 [15] was 10.6 upbm affinity estimate (log intensity, higher = more binding, comparable within an allelic series); in the assay with NKX3-2 [16], 10.6 upbm affinity estimate (log intensity, higher = more binding, comparable within an allelic series).

For the sequence CCGTAGGC, the binding signal with NKX3-2 [15] is 10.5 upbm affinity estimate (log intensity, higher = more binding, comparable within an allelic series); with NKX3-2 [16] it was 10.4 upbm affinity estimate (log intensity, higher = more binding, comparable within an allelic series).
